In PMC11006913 one finds binding signal data, which are given here for 18 sequences.

Common to all, as to assay: PBM; 200 nM protein, PBS
Common to all, as to settings: dsDNA, one strand shown

Test [1] has as its target T1, NKX2-4 (Homo sapiens, UniProt Q9H2Z4 175-261, P217L).
T1 sequence: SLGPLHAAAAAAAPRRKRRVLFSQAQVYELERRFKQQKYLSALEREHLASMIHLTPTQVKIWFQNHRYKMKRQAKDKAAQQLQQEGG

The target of test [2] is T2, NKX2-4 (Homo sapiens, UniProt Q9H2Z4 175-261, T231S).
T2 sequence: T1 sequence with L43P, T57S

For test [3], the target named is T3, NKX2-4 (Homo sapiens, UniProt Q9H2Z4 175-261).
T3 sequence: T1 sequence with L43P

Test [4] concerns the target T4, NKX2-4 (Homo sapiens, UniProt Q9H2Z4 175-261, R246Q).
T4 sequence: T1 sequence with L43P, R72Q

Residue numbers refer to the chain shown, from its start.

On to CGATCGCA, for which the binding signal was 9.9 upbm affinity estimate (log intensity, higher = more binding, comparable within an allelic series) with NKX2-4 [1]; 9.92 upbm affinity estimate (log intensity, higher = more binding, comparable within an allelic series) in the test with NKX2-4 [2]; 9.93 upbm affinity estimate (log intensity, higher = more binding, comparable within an allelic series) with NKX2-4 [3]; 9.97 upbm affinity estimate (log intensity, higher = more binding, comparable within an allelic series) with NKX2-4 [4].

In the case of GGTCGCCA, the binding signal is 9.68 upbm affinity estimate (log intensity, higher = more binding, comparable within an allelic series) in the test with NKX2-4 [1]; 9.67 upbm affinity estimate (log intensity, higher = more binding, comparable within an allelic series) with NKX2-4 [2]; 9.7 upbm affinity estimate (log intensity, higher = more binding, comparable within an allelic series) with NKX2-4 [3]; 9.8 upbm affinity estimate (log intensity, higher = more binding, comparable within an allelic series) with NKX2-4 [4].

For GGCGTGCA, the binding signal is 9.59 upbm affinity estimate (log intensity, higher = more binding, comparable within an allelic series) in the test with NKX2-4 [1]; 9.54 upbm affinity estimate (log intensity, higher = more binding, comparable within an allelic series) with NKX2-4 [2]; 9.62 upbm affinity estimate (log intensity, higher = more binding, comparable within an allelic series) in the test with NKX2-4 [3]; 9.63 upbm affinity estimate (log intensity, higher = more binding, comparable within an allelic series) in the test with NKX2-4 [4].

For CCGCCACG, the binding signal with NKX2-4 [1] is 9.92 upbm affinity estimate (log intensity, higher = more binding, comparable within an allelic series); in the test with NKX2-4 [2] it was 9.9 upbm affinity estimate (log intensity, higher = more binding, comparable within an allelic series); with NKX2-4 [3], 9.94 upbm affinity estimate (log intensity, higher = more binding, comparable within an allelic series); with NKX2-4 [4], 9.94 upbm affinity estimate (log intensity, higher = more binding, comparable within an allelic series).

In the case of CGATCCCG, the binding signal with NKX2-4 [1] is 9.54 upbm affinity estimate (log intensity, higher = more binding, comparable within an allelic series); in the test with NKX2-4 [2], 9.56 upbm affinity estimate (log intensity, higher = more binding, comparable within an allelic series); in the test with NKX2-4 [3], 9.59 upbm affinity estimate (log intensity, higher = more binding, comparable within an allelic series); with NKX2-4 [4], 9.65 upbm affinity estimate (log intensity, higher = more binding, comparable within an allelic series).

With AGTACTCA, the binding signal with NKX2-4 [1] was 12.5 upbm affinity estimate (log intensity, higher = more binding, comparable within an allelic series); in the test with NKX2-4 [2] it was 12.9 upbm affinity estimate (log intensity, higher = more binding, comparable within an allelic series); with NKX2-4 [3], 12.4 upbm affinity estimate (log intensity, higher = more binding, comparable within an allelic series); in the test with NKX2-4 [4], 12.9 upbm affinity estimate (log intensity, higher = more binding, comparable within an allelic series).

In the case of CGCACGCG, the binding signal with NKX2-4 [1] is 9.51 upbm affinity estimate (log intensity, higher = more binding, comparable within an allelic series); in the test with NKX2-4 [2], 9.45 upbm affinity estimate (log intensity, higher = more binding, comparable within an allelic series); in the test with NKX2-4 [3], 9.53 upbm affinity estimate (log intensity, higher = more binding, comparable within an allelic series); in the test with NKX2-4 [4], 9.45 upbm affinity estimate (log intensity, higher = more binding, comparable within an allelic series).

Take CCCAGACG: the binding signal in the test with NKX2-4 [1] is 9.29 upbm affinity estimate (log intensity, higher = more binding, comparable within an allelic series); in the test with NKX2-4 [2] it was 9.36 upbm affinity estimate (log intensity, higher = more binding, comparable within an allelic series); with NKX2-4 [3], 9.37 upbm affinity estimate (log intensity, higher = more binding, comparable within an allelic series); in the test with NKX2-4 [4], 9.46 upbm affinity estimate (log intensity, higher = more binding, comparable within an allelic series).

For CGCCCTGA, the binding signal with NKX2-4 [1] was 9.84 upbm affinity estimate (log intensity, higher = more binding, comparable within an allelic series); in the test with NKX2-4 [2] it was 9.84 upbm affinity estimate (log intensity, higher = more binding, comparable within an allelic series); in the test with NKX2-4 [3], 9.83 upbm affinity estimate (log intensity, higher = more binding, comparable within an allelic series); in the test with NKX2-4 [4], 9.87 upbm affinity estimate (log intensity, higher = more binding, comparable within an allelic series).

For CAAACCCG, the binding signal in the test with NKX2-4 [1] was 9.56 upbm affinity estimate (log intensity, higher = more binding, comparable within an allelic series); with NKX2-4 [2] it was 9.55 upbm affinity estimate (log intensity, higher = more binding, comparable within an allelic series); in the test with NKX2-4 [3], 9.55 upbm affinity estimate (log intensity, higher = more binding, comparable within an allelic series); in the test with NKX2-4 [4], 9.6 upbm affinity estimate (log intensity, higher = more binding, comparable within an allelic series).

As to AGGCAGCC, the binding signal in the test with NKX2-4 [1] is 9.69 upbm affinity estimate (log intensity, higher = more binding, comparable within an allelic series); in the test with NKX2-4 [2] it was 9.68 upbm affinity estimate (log intensity, higher = more binding, comparable within an allelic series); in the test with NKX2-4 [3], 9.68 upbm affinity estimate (log intensity, higher = more binding, comparable within an allelic series); in the test with NKX2-4 [4], 9.7 upbm affinity estimate (log intensity, higher = more binding, comparable within an allelic series).

CCCGCAGG: the binding signal with NKX2-4 [1] is 8.95 upbm affinity estimate (log intensity, higher = more binding, comparable within an allelic series); with NKX2-4 [2], 8.81 upbm affinity estimate (log intensity, higher = more binding, comparable within an allelic series); in the test with NKX2-4 [3], 9.01 upbm affinity estimate (log intensity, higher = more binding, comparable within an allelic series); in the test with NKX2-4 [4], 8.96 upbm affinity estimate (log intensity, higher = more binding, comparable within an allelic series).

Regarding GTGGCCAC, the binding signal in the test with NKX2-4 [1] is 10.2 upbm affinity estimate (log intensity, higher = more binding, comparable within an allelic series); with NKX2-4 [2] it was 10.2 upbm affinity estimate (log intensity, higher = more binding, comparable within an allelic series); with NKX2-4 [3], 10.2 upbm affinity estimate (log intensity, higher = more binding, comparable within an allelic series); with NKX2-4 [4], 10.3 upbm affinity estimate (log intensity, higher = more binding, comparable within an allelic series).

On to ATGTCCGG, for which the binding signal is 9.39 upbm affinity estimate (log intensity, higher = more binding, comparable within an allelic series) in the test with NKX2-4 [1]; 9.43 upbm affinity estimate (log intensity, higher = more binding, comparable within an allelic series) with NKX2-4 [2]; 9.4 upbm affinity estimate (log intensity, higher = more binding, comparable within an allelic series) in the test with NKX2-4 [3]; 9.49 upbm affinity estimate (log intensity, higher = more binding, comparable within an allelic series) in the test with NKX2-4 [4].

For GCGCGACA, the binding signal in the test with NKX2-4 [1] is 9.99 upbm affinity estimate (log intensity, higher = more binding, comparable within an allelic series); with NKX2-4 [2], 10 upbm affinity estimate (log intensity, higher = more binding, comparable within an allelic series); in the test with NKX2-4 [3] it was 10 upbm affinity estimate (log intensity, higher = more binding, comparable within an allelic series); with NKX2-4 [4] it was 10.1 upbm affinity estimate (log intensity, higher = more binding, comparable within an allelic series).

For the sequence AGTGGTTC, the binding signal is 11.8 upbm affinity estimate (log intensity, higher = more binding, comparable within an allelic series) with NKX2-4 [1]; 12 upbm affinity estimate (log intensity, higher = more binding, comparable within an allelic series) in the test with NKX2-4 [2]; 11.8 upbm affinity estimate (log intensity, higher = more binding, comparable within an allelic series) with NKX2-4 [3]; 12.1 upbm affinity estimate (log intensity, higher = more binding, comparable within an allelic series) with NKX2-4 [4].

Take CCGGTCGC: the binding signal with NKX2-4 [1] is 9.53 upbm affinity estimate (log intensity, higher = more binding, comparable within an allelic series); with NKX2-4 [2], 9.41 upbm affinity estimate (log intensity, higher = more binding, comparable within an allelic series); with NKX2-4 [3] it was 9.5 upbm affinity estimate (log intensity, higher = more binding, comparable within an allelic series); in the test with NKX2-4 [4] it was 9.51 upbm affinity estimate (log intensity, higher = more binding, comparable within an allelic series).

For GCACGGGC, the binding signal was 9.59 upbm affinity estimate (log intensity, higher = more binding, comparable within an allelic series) with NKX2-4 [1]; 9.54 upbm affinity estimate (log intensity, higher = more binding, comparable within an allelic series) with NKX2-4 [2]; 9.58 upbm affinity estimate (log intensity, higher = more binding, comparable within an allelic series) with NKX2-4 [3]; 9.56 upbm affinity estimate (log intensity, higher = more binding, comparable within an allelic series) with NKX2-4 [4].
